In PubChem BioAssay (Tox21):
Records with an inconclusive call do not appear. Active and inactive are the calls of the source. Unless noted, the call rests on the fitted dose curve.

Key:
[1] = Nuclear factor erythroid 2-related factor 2/antioxidant responsive element (Nrf2/ARE) small molecule agonists: luciferase reporter gene qHTS assay in human keratinocytes (AID 1919969); further: nearly all actives have a fitted effect of over 35% in size
[2] = target: Gonadotropin-releasing hormone receptor (Homo sapiens) (UniProt P30968); assay: Human gonadotropin-releasing hormone receptor (GnRHR) small molecule agonists, calcium flux assay in GnRHR-HEK293 cells (AID 1920063); further: nearly all actives have a fitted effect of over 35% in size
Summary of the method: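 We seeded human GnRHR-expressing HEK293 cells for 18 hours, loaded them with calcium dye for an hour at 37 C, added test compounds, and recorded fluorescence intensity kinetically for three minutes.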

[3] = target: KiSS-1 receptor (Homo sapiens) (UniProt Q969F8); assay: Human kisspeptin (KISS1R) small molecule agonists, calcium flux assay in KISS1R-HEK293 cells (AID 1920064; active means well fitted activation curve with a large enough effect in the repeat runs)
Summary of the method: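 Kinetic calcium assay, 1 s sampling over 3 min at Ex/Em 480/540, in HEK293 cells engineered with human KISS1R; compounds delivered in DMSO after 1 h dye loading.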

[4] = G protein-coupled receptor (GPCR) small molecule agonists, calcium flux assay: HEK293 wild type cell line counter screen (AID 1920065)
Summary of the method: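 Calcium-sensitive dye, loaded 1 h at 37 C into cells cultured 18 h, reports compound-evoked calcium release as fluorescence (Ex/Em 480/540), measured over 3 min. Agonist mode; 15-point titrations, triplicate.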

[5] = p53 small molecule agonists, cell-based qHTS assay with human liver microsomes (AID 1963577);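 further: p53 response element beta-lactamase reporter cells with liver microsomes plus NADPH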
Summary of the method: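 p53RE-bla cells; 5 h settle, 37 C/5% CO2; cpd + HLM 0.5 mg/mL + NADPH 0.5 mg/mL (final); 16 h 37 C; LiveBLAzer 2 h RT dark; fluorescence readout.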

[6] = p53 small molecule agonists, cell-based qHTS assay with rat liver microsomes (AID 1963578)
Summary of the method: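 Rat liver microsome activation: microsomes 0.5 mg/mL, NADPH 0.5 mg/mL final; p53RE-bla cells, 16 h 37 C; LiveBLAzer readout, 2 h RT dark.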

[7] = p53 small molecule agonists, cell-based qHTS assay with human liver microsomes: qHTS cell viability counter screen (AID 1963579); further: nearly all actives have a fitted effect of over 45% in size
Summary of the method: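 Luminescent CellTiter-Glo read-out, 30 min at room temperature, gauged cytotoxicity in p53RE-bla cells exposed 16 h at 37 C to DMSO-dissolved compounds with metabolic activation by human liver microsomes and NADPH, each 0.5 mg/mL final.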

[8] = p53 small molecule agonists, cell-based qHTS assay with rat liver microsomes: qHTS cell viability counter screen (AID 1963580); further: nearly all actives have a fitted effect of over 45% in size
Summary of the method: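 HCT-116 p53RE-bla, 4,000 cells/well, 5 h pre-incubation; cpd + rat liver microsomes 0.5 mg/mL + NADPH 0.5 mg/mL (final); 16 h, 37 C; CellTiter-Glo, 30 min RT; luminescence.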

[9] = p53 small molecule agonists, cell-based qHTS assay: qHTS cell viability counter screen (AID 1963581); further: nearly all actives have a fitted effect of over 45% in size
Summary of the method: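 Following 5 h attachment, HCT-116 p53RE-bla cells took up compound for 16 h at 37 C; the reporter was read with B/G FRET substrate (2 h RT), and viability then via CellTiter-Glo ATP luminescence.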

[10] = target: 5-hydroxytryptamine receptor 2A (Homo sapiens) (UniProt P28223); assay: 5-hydroxytryptamine receptor 2A (HTR2A) small molecule antagonists, cell-based qHTS assay (AID 1963586); further: nearly all actives have a fitted effect of over 45% in size
Summary of the method: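 Antagonist-mode intracellular calcium assay: DOI (4 nM) added after 5 min compound pre-incubation at room temperature to dye-loaded HTR2A-CHO cells. Fluorescence followed for 3 min, sampled every second.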

[11] = target: 5-hydroxytryptamine receptor 2A (Homo sapiens) (UniProt P28223); assay: 5-hydroxytryptamine receptor 2A (HTR2A) small molecule agonists, cell-based qHTS assay (AID 1963587); further: nearly all actives have a fitted effect of over 30% in size
Summary of the method: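 Kinetic calcium-flux fluorescence (2 min, 1 sec intervals) after compound addition in agonist mode. HTR2A-CHO cells were cultured 18 h, then dye-loaded 1 h at 37 C.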

[12] = target: Muscarinic acetylcholine receptor M1 (Homo sapiens) (UniProt P11229); assay: Cholinergic receptor muscarinic 1 (CHRM1) small molecule antagonists, cell-based qHTS assay (AID 1963588); further: nearly all actives have a fitted effect of over 40% in size
Summary of the method: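 CHRM1-CHO calcium-flux assay, antagonist mode. Cells were seeded 18 h, dye-loaded 1 h at 37 C and given compound for 5 min at RT, then acetylcholine was added at 50nM. FDSS fluorescence was read 3 min; 15 concentrations, three runs.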

[13] = target: Muscarinic acetylcholine receptor M1 (Homo sapiens) (UniProt P11229); assay: Cholinergic receptor muscarinic 1 (CHRM1) small molecule agonists, cell-based qHTS assay (AID 1963589); further: nearly all actives have a fitted effect of over 35% in size
Summary of the method: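 Measures agonist-induced intracellular calcium rise. Stable human CHRM1 CHO line, 1 h dye load at 37 C, compounds from DMSO, kinetic fluorescence read.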

[14] = cAMP Responsive Elements (CRE) small molecule antagonists, cell-based qHTS assay (AID 1963591; active means well fitted inhibition curve with a large enough effect in the signal ratio in the repeat runs, not every such curve was filed as active; the % refers to the signal ratio)
Summary of the method: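 HEK293T cells carrying a CRE-driven beta-lactamase reporter receive compound and NKH477 (0.25 uM final) for 3 h. Fluorescence from LiveBLAzer B/G FRET substrate is read after 2 h at room temperature.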

[15] = target: Beta-2 adrenergic receptor (Homo sapiens) (UniProt P07550); assay: Adrenergic beta2 receptor (ADRB2) small molecule antagonists, cell-based qHTS assay (AID 1963592); further: series mostly up to about 92 µM; nearly all actives have a fitted effect of over 50% in size
Summary of the method: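 Cells (CHO, stable ADRB2 overexpression) incubated 18-20hr at 37C; compounds added from DMSO; agonist mix (1nM isoproterenol, 100uM IBMX, 25uM Ro-20-1724) added; 0.5hr RT; d2-cAMP and anti-cAMP-cryptate added; 1hr RT; 665/615 nm read.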

[16] = target: Beta-2 adrenergic receptor (Homo sapiens) (UniProt P07550); assay: Adrenergic beta2 receptor (ADRB2) small molecule agonists, cell-based qHTS assay (AID 1963593);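 further: CHO cells stably overexpressing human ADRB2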
Summary of the method: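 CHO cells stably over-expressing ADRB2 were plated overnight at 37C, then dosed with compounds plus a stimulation mix containing 100uM IBMX and 25uM Ro-20-1724 for 0.5hr at room temperature. cAMP was measured by HTRF competition, 1hr.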

[17] = target: D(2) dopamine receptor (Homo sapiens) (UniProt P14416); assay: Dopamine D2 receptor (DRD2) small molecule agonists, cell-based qHTS assay (AID 1963594); further: nearly all actives have a fitted effect of over 35% in size
Summary of the method: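 cAMP accumulation in DRD2-HEK293 cells measured by HTRF after 1 h detection; compounds added 10 min before NKH477 (200nM […]) forskolin-analogue stimulation, 30 min at room temperature, with Ro20-1724 present at 0.1 mM final.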

[18] = target: D(2) dopamine receptor (Homo sapiens) (UniProt P14416); assay: Dopamine D2 receptor (DRD2) small molecule antagonists, cell-based qHTS assay (AID 1963595; active means well fitted inhibition curve with a large enough effect in the signal ratio in the repeat runs, with a control signal flat; the % refers to the signal ratio)
Summary of the method: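 HEK293 cells stably expressing DRD2 were preincubated with 0.1 mM Ro20-1724, then with compound for 10 min at room temperature. Cells were stimulated with 200 nM NKH477 plus 12 nM quinpirole for 30 min, and cAMP was read by HTRF.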

[19] = cAMP Responsive Elements (CRE) small molecule agonists, cell-based qHTS assay (AID 1963590)
Summary of the method: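 A CRE-responsive beta-lactamase reporter in HEK 293T cells was used. Treatment ran 3 h at 37 C; detection used LiveBLAzer B/G FRET substrate for 2 h at room temperature.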

[20] = p53 small molecule agonists, cell-based qHTS assay (AID 1963582; active means well fitted activation curve with a large enough effect in the signal ratio in the repeat runs, not every such curve was filed as active; the % refers to the signal ratio)
Summary of the method: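 In this cell-based concentration-response screen, a p53 response element drives beta-lactamase; cells received DMSO-borne compounds after 5 h culture and were incubated a further 16 h before FRET substrate development.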
On the % scale 0 is the no-effect control and ±100 the full control effect.

Sequence of 5-hydroxytryptamine receptor 2A (Homo sapiens) (P28223 whole entry, looked up): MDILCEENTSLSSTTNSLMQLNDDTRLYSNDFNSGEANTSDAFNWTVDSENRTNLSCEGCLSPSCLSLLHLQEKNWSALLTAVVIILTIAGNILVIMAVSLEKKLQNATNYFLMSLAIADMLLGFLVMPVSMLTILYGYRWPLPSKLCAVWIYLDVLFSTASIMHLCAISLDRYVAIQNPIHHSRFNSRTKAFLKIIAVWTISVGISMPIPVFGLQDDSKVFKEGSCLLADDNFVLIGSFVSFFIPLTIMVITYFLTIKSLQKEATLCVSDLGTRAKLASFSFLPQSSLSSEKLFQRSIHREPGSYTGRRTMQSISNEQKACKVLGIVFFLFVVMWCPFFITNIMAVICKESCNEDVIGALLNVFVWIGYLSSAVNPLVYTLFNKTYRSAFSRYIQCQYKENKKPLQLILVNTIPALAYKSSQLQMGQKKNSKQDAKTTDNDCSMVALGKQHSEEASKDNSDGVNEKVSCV
Sequence of KiSS-1 receptor (Homo sapiens) (Q969F8 whole entry, looked up): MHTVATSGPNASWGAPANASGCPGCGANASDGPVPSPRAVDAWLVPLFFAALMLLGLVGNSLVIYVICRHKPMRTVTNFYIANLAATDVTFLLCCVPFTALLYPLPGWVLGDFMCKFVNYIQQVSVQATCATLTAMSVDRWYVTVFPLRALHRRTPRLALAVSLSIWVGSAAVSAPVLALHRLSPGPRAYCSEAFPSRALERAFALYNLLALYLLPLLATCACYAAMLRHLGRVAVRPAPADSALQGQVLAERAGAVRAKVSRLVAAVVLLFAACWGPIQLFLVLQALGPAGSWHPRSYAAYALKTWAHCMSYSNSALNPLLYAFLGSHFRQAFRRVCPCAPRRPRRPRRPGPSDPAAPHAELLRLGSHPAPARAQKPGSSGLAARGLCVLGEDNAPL
Sequence of Muscarinic acetylcholine receptor M1 (Homo sapiens) (P11229 whole entry, looked up): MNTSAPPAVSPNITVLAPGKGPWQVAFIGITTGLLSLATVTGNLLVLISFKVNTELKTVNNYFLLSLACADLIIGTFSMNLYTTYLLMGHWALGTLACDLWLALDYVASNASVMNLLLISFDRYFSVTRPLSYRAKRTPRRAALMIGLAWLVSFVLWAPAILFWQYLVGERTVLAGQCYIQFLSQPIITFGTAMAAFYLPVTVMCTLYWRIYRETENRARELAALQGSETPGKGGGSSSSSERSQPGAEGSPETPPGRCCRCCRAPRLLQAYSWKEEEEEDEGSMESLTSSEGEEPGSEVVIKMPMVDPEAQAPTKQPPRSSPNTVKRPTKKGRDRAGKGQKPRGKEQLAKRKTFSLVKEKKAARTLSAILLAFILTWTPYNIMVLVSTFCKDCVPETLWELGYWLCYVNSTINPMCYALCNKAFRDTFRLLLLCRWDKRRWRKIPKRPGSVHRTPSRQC
Sequence of Beta-2 adrenergic receptor (Homo sapiens) (P07550 whole entry, looked up): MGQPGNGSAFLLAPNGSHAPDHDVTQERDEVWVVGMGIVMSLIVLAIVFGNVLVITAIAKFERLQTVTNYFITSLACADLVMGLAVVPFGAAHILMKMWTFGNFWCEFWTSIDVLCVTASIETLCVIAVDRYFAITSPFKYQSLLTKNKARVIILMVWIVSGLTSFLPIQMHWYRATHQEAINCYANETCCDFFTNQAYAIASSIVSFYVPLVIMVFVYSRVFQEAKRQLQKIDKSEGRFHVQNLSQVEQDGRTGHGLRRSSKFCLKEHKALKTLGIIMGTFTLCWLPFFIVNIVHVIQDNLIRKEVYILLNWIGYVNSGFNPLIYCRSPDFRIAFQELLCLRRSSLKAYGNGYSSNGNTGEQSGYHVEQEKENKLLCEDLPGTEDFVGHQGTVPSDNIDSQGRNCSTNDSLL
Sequence of D(2) dopamine receptor (Homo sapiens) (P14416 whole entry, looked up): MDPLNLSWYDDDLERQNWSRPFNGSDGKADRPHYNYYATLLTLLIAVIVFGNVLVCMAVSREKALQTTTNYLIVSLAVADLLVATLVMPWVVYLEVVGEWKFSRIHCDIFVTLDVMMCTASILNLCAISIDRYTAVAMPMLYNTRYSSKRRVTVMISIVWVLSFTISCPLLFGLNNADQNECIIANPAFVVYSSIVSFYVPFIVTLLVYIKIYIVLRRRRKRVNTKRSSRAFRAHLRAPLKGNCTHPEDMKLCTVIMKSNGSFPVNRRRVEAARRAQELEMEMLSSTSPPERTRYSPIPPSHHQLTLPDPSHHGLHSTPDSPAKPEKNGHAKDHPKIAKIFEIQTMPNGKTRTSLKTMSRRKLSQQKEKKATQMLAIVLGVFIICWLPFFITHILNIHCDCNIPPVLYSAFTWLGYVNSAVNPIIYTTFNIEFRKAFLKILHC
Sequence of Gonadotropin-releasing hormone receptor (Homo sapiens) (P30968 whole entry, looked up): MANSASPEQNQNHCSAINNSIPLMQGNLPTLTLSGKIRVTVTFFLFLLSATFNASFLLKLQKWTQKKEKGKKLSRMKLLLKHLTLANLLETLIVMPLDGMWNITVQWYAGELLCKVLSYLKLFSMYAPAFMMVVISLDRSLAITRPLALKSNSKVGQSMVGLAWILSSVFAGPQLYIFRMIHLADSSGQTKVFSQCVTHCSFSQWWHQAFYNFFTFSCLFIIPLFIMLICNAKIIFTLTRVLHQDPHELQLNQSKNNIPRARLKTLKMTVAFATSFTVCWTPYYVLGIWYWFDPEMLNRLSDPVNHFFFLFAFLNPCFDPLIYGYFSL

Oc1ccccc1Cc1ccccc1O
inactive: Potency [1] | Potency [2] | outcome [3] | outcome [4] | Potency [5] | Potency [6] | Potency [7] | Potency [8] | Potency [9] | Potency [10] | Potency [11] | Potency [12] | Potency [13] | Potency [14] | Potency [15] | Potency [16] | Potency [17] | Potency [18]

CCCCCC(=O)OCC
inactive: Potency [1] | Potency [2] | outcome [3] | outcome [4] | Potency [5] | Potency [6] | Potency [7] | Potency [8] | Potency [9] | Potency [10] | Potency [11] | Potency [12] | Potency [13] | Potency [19] | Potency [14] | Potency [15] | Potency [16] | Potency [17] | Potency [18]

O=C(O)C[C@H](O)C[C@H](O)/C=C/c1c(C2CC2)nc2ccccc2c1-c1ccc(F)cc1
inactive: activity, positive = activation [1] -21.1% [at 19 µM] | activity change [2] -1.52% [at 11.8 µM, active compounds read high] | activation [3] -0.214% [at 15.8 µM] | activation [4] -0.173% [at 11.8 µM] | activation [5] -13.7% [at 13.5 µM] | activation [6] -4.07% [at 13.6 µM] | activity change, negative = cytotoxicity [7] -1.08% [at 13.5 µM] | activity change, negative = cytotoxicity [8] 1.65% [at 13.5 µM] | activity change, negative = cytotoxicity [9] 0.0104% [at 13.5 µM] | activity, negative = inhibition [10] -9.13% [at 12.7 µM] | activation [11] -5.4% [at 15.9 µM] | activation [13] -0.297% [at 15.8 µM] | activation [19] 0.303% [at 19 µM] | activity change, negative = inhibition [15] -0.968% [at 19 µM] | activation [17] -0.0463% [at 19 µM] | activity change, negative = inhibition [18] 4% [at 18.9 µM]

CCc1cccc(CC)c1
inactive: Potency [1] | Potency [2] | outcome [3] | outcome [4] | Potency [5] | Potency [6] | Potency [7] | Potency [8] | Potency [9] | Potency [20] | Potency [10] | Potency [11] | Potency [13] | Potency [19] | Potency [14] | Potency [16] | Potency [18]

OC[C@H]1O[C@@H](O[C@@H]2[C@@H](CO)O[C@](O)(CO)[C@H]2O)[C@H](O)[C@@H](O)[C@H]1O
inactive: Potency [1] | Potency [2] | outcome [3] | outcome [4] | Potency [5] | Potency [6] | Potency [7] | Potency [8] | Potency [9] | Potency [20] | Potency [11] | Potency [12] | Potency [13] | Potency [19] | Potency [14] | Potency [15] | Potency [16] | Potency [17] | Potency [18]

CN(Cc1cc(Br)cc(Br)c1N)C1CCCCC1
inactive: Potency [1] | Potency [2] | outcome [3] | outcome [4] | Potency [5] | Potency [6] | Potency [7] | Potency [8] | Potency [9] | Potency [20] | Potency [19] | Potency [16] | Potency [18]

C=COCC(C)C
inactive: Potency [1] | Potency [2] | outcome [3] | outcome [4] | Potency [5] | Potency [6] | Potency [7] | Potency [8] | Potency [9] | Potency [10] | Potency [11] | Potency [12] | Potency [13] | Potency [19] | Potency [14] | Potency [15] | Potency [17] | Potency [18]
